# Source: PubChem BioAssay (National Center for Advancing Translational Sciences (NCATS))
# Sampled rows, rich in hits. Any-hit rate of the full collection: about 5.8%.
# RORg inh: blocks mouse ROR gamma transcriptional activity; Drosophila S2 Gal4-RORgamma UAS-luciferase reporter, 20 h; Potency, µM (top dose mostly 53.6 µM), without a hit: at the highest dose activity change, negative = inhibition, usual class: inhibitors; actives 5.4% (n = 310,000); AID 2551; also: potency is read from the fitted curve at half-maximal effect; % is scaled to controls: 0 for no effect and ±100 for the full control effect; nearly all actives have a fitted effect of over 60% in size
#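 ROR gamma transcriptional activity was tracked as Gal4-UAS luciferase output in stably transfected Drosophila Schneider cells, with compound added 1 hr before 700 uM copper sulfate induction and a 20 hr ambient-temperature incubation.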
# Gal4-VP16 FLuc: counter-screen for ROR gamma inhibitors: Gal4-VP16 reporter; Potency, µM (highest dose often 53.6 µM), for inactives: top-dose activity, negative = inhibition, actives largely listed as inhibitors; AID 2546; actives 3.5% (n = 310,000); Drosophila S2 Gal4-VP16 UAS-luciferase, luminescence, 20 h;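 also: Gal4-VP16 expression switched on by copper sulfate through the metallothionein promoter; potency is read from the fitted curve at half-maximal effect; % is scaled to controls: 0 for no effect and ±100 for the full control effect; nearly all actives have a fitted effect of over 50% in size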
# uPA generation: inhibitors of cell surface uPA generation | cell surface uPA generation assay, qHTS | Potency, µM (highest dose often 38.3 µM), without a hit: at the top dose activity change, negative = inhibition, usual class: inhibitors | actives 0.31% (n = 330,000) | AID 540303; active = well fitted inhibition curve with a large enough effect; inconclusive = small, poorly fitted or top-dose-only effect; inactive = no such curve, though single readings can be large or run the other way; tested in mouse RAW 264.7 cells; also: potency is read from the fitted curve at half-maximal effect; % is scaled to controls: 0 for no effect and ±100 for the full control effect; nearly all actives have a fitted effect of over 55% in size
# TRPV1 potentiator: human TRPV1 potentiation; actives 0.02% (n = 320,000); TRPV1-expressing cells, Fluo-8 calcium influx, capsaicin EC20 potentiation; potentiation, % at 8.33 µM; in the data active = potentiation above about 80%; inconclusive = between about 30% and that limit; also: 0% is about no effect
# Target sequence (Q8NER1 whole entry, looked up): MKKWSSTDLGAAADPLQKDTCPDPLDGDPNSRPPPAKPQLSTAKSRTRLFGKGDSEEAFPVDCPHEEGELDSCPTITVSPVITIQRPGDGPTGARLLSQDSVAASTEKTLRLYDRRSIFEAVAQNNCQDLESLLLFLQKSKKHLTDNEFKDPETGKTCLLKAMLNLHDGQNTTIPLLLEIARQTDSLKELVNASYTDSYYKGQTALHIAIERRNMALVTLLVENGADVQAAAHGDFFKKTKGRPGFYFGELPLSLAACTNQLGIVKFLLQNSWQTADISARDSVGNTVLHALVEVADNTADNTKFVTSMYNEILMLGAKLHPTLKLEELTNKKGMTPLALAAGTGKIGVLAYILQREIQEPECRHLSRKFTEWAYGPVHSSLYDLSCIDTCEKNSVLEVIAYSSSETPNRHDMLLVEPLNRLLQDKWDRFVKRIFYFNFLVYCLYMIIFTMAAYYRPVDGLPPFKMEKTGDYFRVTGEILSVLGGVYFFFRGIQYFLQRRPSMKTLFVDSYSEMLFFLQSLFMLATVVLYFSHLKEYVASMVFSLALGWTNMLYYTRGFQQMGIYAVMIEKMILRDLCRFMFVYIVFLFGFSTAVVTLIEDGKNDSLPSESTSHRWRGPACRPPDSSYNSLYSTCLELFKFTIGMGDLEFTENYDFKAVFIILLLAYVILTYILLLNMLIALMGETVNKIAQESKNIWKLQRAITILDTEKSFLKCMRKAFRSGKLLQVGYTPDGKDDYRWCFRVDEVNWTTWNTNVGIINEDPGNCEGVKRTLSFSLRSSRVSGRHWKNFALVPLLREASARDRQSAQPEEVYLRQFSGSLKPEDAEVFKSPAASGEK
#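 TRPV1-expressing cells were cultured overnight at 35.5C and loaded with Fluo-8 calcium dye for 40 to 90 min at room temperature. After a 10 s baseline, compound was added and calcium influx was read kinetically for 3 min (ex 480/em 520 nm).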
# TRPV1 agonist: human TRPV1 agonism | TRPV1-expressing cells, Fluo-8 calcium influx, agonist mode | activation, % at 8.33 µM | actives 0.19% (n = 320,000); in the data active = activation above about 80%; inconclusive = between about 30% and that limit; also: 0% is about no effect
#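 Fluo-8 calcium influx in TRPV1-expressing cells, kinetic read (ex 480/em 520 nm). Compound added and read 3 min for agonist activity, followed by capsaicin at EC20 final and 2 min further read for enhancement.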
# Numbers without * were called inactive; ? = inconclusive; · = no result given; [ ] = dose if it differs, or a comment. Unless noted, calls follow the shape of the dose curve; as a rule, active = well fitted curve in the direction sought with a large enough effect; inconclusive = small, poorly fitted or top-dose-only effect, or another doubt; inactive = no such curve, though single readings can be large; an effect the other way counts as inactive or inconclusive.
SMILES,RORg inh,Gal4-VP16 FLuc,uPA generation,TRPV1 potentiator,TRPV1 agonist
O=C(C1CCN(C2CC(=O)N(c3ccc(F)cc3)C2=O)CC1)N1CCOCC1 (configuration not stated),13µM*,?,6%,6,2
Cc1ccc2c(c1)[nH]c1c(=O)n(CCC3=CCCCC3)cnc12,41%,-10%,·,1,0
O=[N+]([O-])c1ccc(S(=O)(=O)Nc2nc3ccccc3nc2Nc2ccccc2)cc1,8.9µM*,?,4%,4,0
S=C(Nc1ccccc1)N1N=CCC1c1ccccc1 (configuration not stated),?,7.9µM*,·,-7,-1
Cc1ccc(C(=O)Nc2ccc(Cl)cn2)cc1,-22%,?,?,-10,?
CC1Cc2ccccc2N1c1ncnc(N)c1[N+](=O)[O-] (configuration not stated),4.5µM*,?,?,2,-1
CC(C)c1ccc(/C=N\NC(=O)c2ccc(Cn3cccn3)o2)cc1,-33%,?,-6%,8,82*
Cc1onc(-c2ccccc2)c1C(=O)Nc1sc2c(c1C#N)CCC2,17%,0%,·,-4,14
COc1ccc(NC(=O)CC2C(=O)N(c3ccc(F)cc3)C(=S)N2NC(=O)c2ccccc2)cc1 (configuration not stated),13µM*,?,14%,0,5
Cc1ccnc(NS(=O)(=O)c2ccc(NC(=O)c3ccc4c(c3)OCCO4)cc2)n1,32%,0%,-1%,4,-2
Oc1ccc2ccccc2c1C=NCc1cn2ccsc2n1,?,13µM*,-4%,-27,28
CCOc1cc(C2c3c(n[nH]c3C)C(=O)N2c2ccc(C)cc2)ccc1O (configuration not stated),-18%,6%,-2%,-3,12
Cc1ccc(NC(=S)NC(=O)C2CCCC2)cc1C,3.5µM*,4.5µM*,6%,-19,28
O=C(COC(=O)c1cccc(NS(=O)(=O)c2ccc(F)c(F)c2)c1)NC(=O)NC1CCCCC1,12%,?,-2%,-3,-3
N=c1ccn(Cc2ccc(Cl)cc2)cc1,-35%,-15%,-17%,14,4
CCNC(=S)NS(=O)(=O)c1ccc(CC)cc1,13µM*,?,·,-8,-3
COc1ccc(N(C(C)C(=O)N/N=C(\C)C(C)(C)C)S(C)(=O)=O)cc1 (configuration not stated),-2%,-8%,5%,-5,5
Cc1ccc2cccc(N=Cc3c(C)[nH]n(-c4ccccc4)c3=O)c2n1,1µM*,1µM*,-7%,-6,1
CN1CCN(C(=S)NC(=O)c2ccco2)CC1,3.5µM*,14µM*,6%,-8,-6
Fc1cccc(Cl)c1CNn1cn[nH]c1=S,?,3%,-8%,-11,-3
CC(=O)NC(c1ccccc1)c1cc([N+](=O)[O-])c2cccnc2c1O (configuration not stated),7.9µM*,-28%,-12%,4,-2
CC1CCCCC1NC(=O)CCCn1c(=S)[nH]c2ccsc2c1=O (configuration not stated),18µM*,?,-5%,-2,8
O=[N+]([O-])c1ccc(NNS(=O)(=O)c2cc(Cl)ccc2Cl)nc1,13µM*,?,-11%,-20,0
O=C(CN1CCc2ccccc2C1)Nc1ccccc1C(F)(F)F,22%,7%,7%,-3,19
Cc1ccc(C(=O)NC(=S)Nc2cccnc2Cl)cc1,5µM*,?,-1%,?,-2
SMILES,RORg inh,Gal4-VP16 FLuc,uPA generation,TRPV1 potentiator,TRPV1 agonist
NCCCCCCNc1nc2c(N)ncnc2n1[C@@H]1O[C@@H]2COP(=O)(O)O[C@H]2[C@H]1O,0%,0%,·,·,·
C/C(=N\NC(=O)c1cc(C2CC2)nc2ccccc12)c1ccc(O)cc1O,16µM*,18µM*,-10%,11,-3
CCCNC(=O)CN1C(=O)NC(CCc2ccccc2)C1=O (configuration not stated),1%,-7%,9%,-5,1
Cc1cccc(NC(=S)NCCSc2ccc(Cl)cc2)c1,3.2µM*,7.1µM*,0%,-6,26
CN(C)S(=O)(=O)c1ccc(-c2cn3ccccc3n2)cc1,34%,18µM*,·,5,-5
Cc1ccc(C)c(C(=O)CSc2nnnn2C(C)C)c1,22%,-3%[0.365 µM],0%,-15,27
CCC(=O)NC(=S)Nc1ccc(Cl)cn1,2.8µM*,?,2%,9,2
CCOC(=O)c1c(C)[nH]c(C(=O)N/N=C\c2ccccc2Cl)c1C,8.9µM*,?,-10%,7,0
CCn1ncc(Br)c1C(=O)Nc1nccs1,13µM*,?,-9%,25,0
C=CCSc1cc(C)nc2c(-c3ccccc3)c(C)nn12,?,-11%,-2%,7,3
Cc1ccc2c(C)nc(N/C(N)=N/S(=O)(=O)c3ccc([N+](=O)[O-])cc3)nc2c1,21%,2%,-6%,-7,2
Brc1ccc(OCc2cn3ccccc3n2)cc1,10µM*,-4%,-12%,2,?
O=C(CCCc1nc(-c2ccc(Cl)cc2)no1)Nc1cccnc1,16µM*,11µM*,-3%,25,?
CC(=O)c1cc2c(cc1NC(=O)CSc1ccc(S(=O)(=O)N(C)C)cn1)OCO2,·,·,-5%,6,6
CN(C)C(=S)NC1CCS(=O)(=O)C1 (configuration not stated),-8%,-7%,-1%,4,2
O=C(NNc1nc2c(F)cccc2s1)c1ccccc1,?,?,-12%,13,2
COc1ccc(CNC(=S)N/N=C/c2ccncc2)cc1,?,?,-2%,-1,-1
CC(C)(C)c1cc(/C=N/O)cc(C(C)(C)C)c1O,26%,5%,2%,-6,1
COc1cc(C(=O)NCC(c2ccccc2)N(C)C)ccc1OCc1c(C)noc1C (configuration not stated),·,·,7.9µM*,10,-1
CC1=NN(c2ccccc2)C(=O)/C1=C\C=C\c1ccccc1,8.9µM*,?,-2%,·,·
CC(=O)OCC1OC(C#CC2=CCCCC2)C=CC1OC(C)=O (configuration not stated),13%[10 µM],8%[10 µM],·,·,·
O=C(N/N=C/c1ccc(Cl)s1)c1ccccc1[N+](=O)[O-],6.3µM*,7.1µM*,4%,0,2
CNC(=S)N/N=C/c1ccc(-c2ccc(Cl)c([N+](=O)[O-])c2)o1,4.5µM*,3.5µM*,-7%,2,-1
CCC1=C2CC[C@H]3C(=O)NC(=O)[C@H]3[C@H]2[C@@]2(Cc3ccccc3)C(=NCc3ccccc3)OC(=O)N2C1=O,0%,10%,·,·,·
O=[N+]([O-])c1ccc(NCCCNS(=O)(=O)c2ccccc2)cc1,45%,6%[10 µM],-2%,-2,0
Cc1ccc(C)c(Cn2nnc3c(=O)[nH]c(C4CCCN(C(=O)c5ccco5)C4)nc32)c1 (configuration not stated),5%,1%,-3%,5,-1
CN1CCN(C(c2ccccc2)c2ccccc2)CC1,-29%,?,-11%,-25,11
CN(C)S(=O)(=O)c1ccc(Nc2nc(C3CC3)nc3c2nnn3Cc2ccccc2Cl)cc1,-33%,4µM*,3%,-35,4
COc1cccc(OCc2cc(/C=N/Nc3ccc(C(=O)O)cc3)ccc2OC)c1,0.28µM*,7.9µM*,15%,7,-2
c1ccc2nc(SCc3cn4ccccc4n3)cnc2c1,?,?,?,-7,8
